This note sets out measurements from PubChem BioAssay AID720566 (Broad Institute, 2013).

The test concerns the target Protein disulfide-isomerase A6 (Homo sapiens) (UniProt Q15084). Briefly: inhibitors of ERp5-mediated insulin aggregation, dose response, biochemical, turbidity, absorbance 650 nm, cherry-picked samples (AID 720566).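 Further: negative values mean less insulin aggregation so ERp5 inhibition.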

Potency and affinity values are given separately. Calls of active or inactive are those of the source.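 How the source made its calls: active means in all runs, an absorbance decrease of 25% or more of the average positive control decrease; inconclusive means runs conflict, with both active and inactive results; inactive means all runs inactive, opposite-direction effects included.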

Chain of Protein disulfide-isomerase A6 (Homo sapiens) (Q15084 whole entry, looked up): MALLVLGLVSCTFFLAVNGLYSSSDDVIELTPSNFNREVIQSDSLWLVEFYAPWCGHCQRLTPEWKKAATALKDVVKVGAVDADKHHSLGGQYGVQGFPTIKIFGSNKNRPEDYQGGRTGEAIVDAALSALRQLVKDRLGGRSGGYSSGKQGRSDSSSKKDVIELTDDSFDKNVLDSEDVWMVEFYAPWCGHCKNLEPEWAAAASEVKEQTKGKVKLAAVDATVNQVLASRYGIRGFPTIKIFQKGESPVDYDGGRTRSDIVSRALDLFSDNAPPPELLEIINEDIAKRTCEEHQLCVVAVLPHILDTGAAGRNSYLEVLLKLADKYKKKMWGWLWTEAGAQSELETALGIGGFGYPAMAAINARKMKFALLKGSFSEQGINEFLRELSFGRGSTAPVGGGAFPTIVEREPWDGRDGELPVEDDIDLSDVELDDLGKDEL

As for `CCn1nc(/C=C/c2ccccc2)nc2c(=O)n(C)c(=O)nc1-2`, the outcome was inactive.
As for `COc1ccc(C#Cc2ccc([C@H]3[C@H](CO)N4CCCCN(C(=O)Cc5cccnc5)C[C@@H]34)cc2)cc1`, the result was inactive.
The result for `C[C@H](CO)N1C[C@H](C)[C@@H](CN(C)C(=O)Oc2ccc3ccccc3c2)OCc2cn(nn2)CCCC1=O` reads “inactive”.
The result for `Cc1cc(OCC(=O)NCc2ccc(S(N)(=O)=O)cc2)c2c3c(c(=O)oc2c1)CCC3` reads “inactive”.
